High-throughput results deposited in PubChem by Broad Institute.
An excerpt weighted towards active compounds, which were near 3.1% of everything screened.
SIRT5 block – SIRT5 desuccinylase inhibitors, primary screen, biochemical, fluorescence imaging, single point, set 5 | 330,000 compounds, 1.1% hits | Purified SirT5, succinyl-peptide AMC, trypsin-coupled fluorescence | inhibition, % at 15 µM; in the data active means inhibition above about 15%
ERAP1 inh – human ERAP1 aminopeptidase inhibitors, primary screen, biochemical, single point, plate reader. recombinant ERAP1, Leu-AMC fluorescence, 60 min. inhibition, % at 10.7 µM. 340,000 compounds, 0.15% hits. AID 652197, 2013;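 active means mean replicate inhibition of at least 30%, or all replicates individually reaching that 30% level; inactive means mean below 30% and not every replicate reaching it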;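 further: 0% = neutral control wells and 100% = L-leucinethiol positive control wells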
CASP6 VEID inh – human caspase-6 inhibitors, primary screen, biochemical, VEID-R110 fluorescence, single point, set 2; P55212; purified caspase-6, Z-VEID-R110 cleavage fluorescence; inhibition, % at 12.5 µM; 350,000 compounds, 0.53% hits; AID 686996, 2013;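 active means mean inhibition across replicates at least about 35%, with every replicate also reaching that limit, limit read from the data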;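 further: 0% = median of neutral control wells and 100% = no fluorescence left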
Target sequence (P55212 24-179 limits assumed): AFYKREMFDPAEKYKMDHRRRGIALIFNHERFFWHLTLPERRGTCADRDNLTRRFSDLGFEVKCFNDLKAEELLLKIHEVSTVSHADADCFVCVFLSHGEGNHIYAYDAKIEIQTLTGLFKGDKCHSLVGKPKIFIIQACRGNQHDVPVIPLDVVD
Target sequence (P55212 194-293 limits assumed): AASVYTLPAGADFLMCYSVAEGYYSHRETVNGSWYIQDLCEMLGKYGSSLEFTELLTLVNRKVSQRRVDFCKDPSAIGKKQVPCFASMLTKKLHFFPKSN
FGF22 binding – binders of human FGF22 protein, primary screen, FGF22 synaptogenesis inhibitor project, biophysical, thermal shift, single point. Fibroblast growth factor 22 (Homo sapiens), Q9HCT0. recombinant FGF22 thermal shift, SYPRO orange fluorescence; percent of sucrose octasulfate shift, DMSO zero. activity (Tm shift, normalised), % at 9.99 µM. 340,000 compounds, 1.5% hits;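 active means mean Tm shift, scaled 0 neutral to 100 positive control, at about 1.3% or above, every replicate too, limit read from the data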
Target sequence (Q9HCT0 whole entry, looked up): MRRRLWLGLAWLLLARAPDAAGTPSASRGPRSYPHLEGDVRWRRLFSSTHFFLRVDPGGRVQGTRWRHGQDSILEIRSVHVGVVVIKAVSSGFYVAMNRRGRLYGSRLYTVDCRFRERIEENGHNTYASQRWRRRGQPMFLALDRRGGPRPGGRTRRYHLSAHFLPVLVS
* = called active by the depositor; . = no result shown; ! = not confirmed by another sample.

SMILES	SIRT5 block	ERAP1 inh	CASP6 VEID inh	FGF22 binding
CCN(CC)c1ncnc2c1cnn2Cc1ccc(Cl)cc1	-2	1	7	43*
CC(=O)N1CC2(C1)[C@H](c1ccc(-c3ccc(C#N)cc3)cc1)[C@@H](CO)N2C(C)=O	4	-1	-3	0
O=C(C[C@H]1CC[C@@H]2[C@H](COC[C@H](O)CN2Cc2ccc3c(c2)OCO3)O1)N1CCOCC1	-1	1	0	0
COc1ccc(OC)c(NC(=O)CSc2n[nH]c(-c3cccnc3)n2)c1	17*	2	1	0
CN1CCN(C(=O)c2cc(Cl)cc(Cl)c2)CC1	3	0	65*	0
COc1ccc(-c2cc3ccc(OC)cc3cn2)cc1	-9	0	1	0
Cc1onc(NC(=O)NC(=O)c2c(Cl)cccc2Cl)c1Br	-5	1	-1	0
O=C1Nc2cccnc2N(C(=O)CCl)c2ccccc21	-7	-3	47*	0
O=C(C[C@@H]1C[C@@H]2c3cc(NC(=O)Cc4ccncc4)ccc3O[C@@H]2[C@@H](CO)O1)NCCN1CCCCC1	1	0	6	0
N#Cc1ccccc1COc1ccc(/C=C/C(=O)O)cc1	1	-4	-1	43*
O=C(OCC(=O)N1CCCC1)c1c(Cl)ccc(Cl)c1Cl	-2	-5	0	0
Cc1cccc(C(=O)NNC(=O)c2ccco2)c1	2	-5	-1	43*
COc1ccc2c3c(n(C)c2c1)[C@@H](CO)N(CC1CC1)CC31CCN(C(=O)NC2CCCC2)CC1	-1	-1	1	.
O=C(C1CCCC1)N1CCCCN2[C@H](CO)[C@@H](c3ccc(-c4cccc(F)c4)cc3)[C@H]2C1	8	-1	1	0
NS(=O)(=O)c1ccc(NC(=O)Nc2ccccc2)cc1	-1	.	1	0
O=C(NC(=S)N1CCN(C/C=C/c2ccccc2)CC1)c1cccnc1	-1	1	0	0
COc1ccc(Br)cc1/C=C(\C(=O)O)c1ccc(S(=O)(=O)N2CCCCC2)s1	2	10	37*	0
O=C1c2ccccc2CCC12OC2c1ccncc1 (stereo not given)	-4	-3	-2	0
S=C1NCCOCCOCCOCCNC(=S)N2CCOCCOCCN1CCOCCOCC2	0	0	0	43*
O=C(N[C@@H]1C=C[C@H](CC(=O)N2CCOCC2)O[C@@H]1CO)c1ccccn1	5	0	0	-1
COc1ccccc1Cc1c(-c2cccc(Br)c2)nc2c(C)cc(Br)cn12	19*	.	-2	0
COC(=O)C[C@H]1CC[C@H]2[C@H](COc3ccc(NC(=O)c4cccc(Cl)c4)cc3C(=O)N2C)O1	11	0	1	0
CCC(C)C(CO)NCCCn1cnc2c(SC)ncnc21 (stereo not given)	26*	8	-4	0
CC(C)NC(=O)Nc1ccc2c(c1)C(=O)N(C)[C@H]1CC[C@@H](CC(=O)NC3CCCCC3)O[C@H]1CO2	.	.	.	0
COc1ccc(Br)cc1C1CC(=O)N2CN(C)CSC2=C1C#N (stereo not given)	1	3	35*	-1
SMILES	SIRT5 block	ERAP1 inh	CASP6 VEID inh	FGF22 binding
O=C(C[C@H]1C=C[C@H](NC(=O)CN2CCOCC2)[C@H](CO)O1)NCCc1ccccc1	17*	2	-1	0
COc1ccc(O)c(C(=O)c2cnc3c(c2)c(C)nn3CCO)c1	19*	0	-2	0
CC(C)CC#Cc1ccc2c(c1)O[C@H](CN(C)C(=O)c1ccccc1)[C@H](C)CN([C@H](C)CO)S2(=O)=O	15*	1	-3	0
O=C(/C=C/c1ccco1)Oc1cccc2cccnc12	4	0	13	0
C[C@@H]1CN([C@H](C)CO)S(=O)(=O)c2ccc(C#CCN(C)C)cc2O[C@H]1CN(C)S(=O)(=O)c1cccc(F)c1	6	2	-2	0
C[C@@H]1CCCCO[C@H](CN(C)C(=O)C2CCCCC2)[C@H](C)CN([C@@H](C)CO)C(=O)c2cc(NS(=O)(=O)c3ccc(F)cc3)ccc2O1	16*	1	1	0
Cc1noc(C)c1S(=O)(=O)Nc1ccc2c(c1)C(=O)N([C@H](C)CO)C[C@@H](C)[C@H](CN(C)Cc1ccc(C(F)(F)F)cc1)OCCCC[C@@H](C)O2	24*	3	0	0
CC(C)Oc1ccc(S(=O)(=O)N2CCCCC2)cc1NC(=O)C1CCCC1	1	1	0	0
CCCN1C(=O)S/C(=C\c2ccc(N3CCOCC3)o2)C1=O	-6	1	.	43*
COc1ccc(CNC(=O)CN2CCN(S(=O)(=O)c3cccs3)CC2)cc1OC	-4	6	-2	43*
COCC(=O)N[C@@H]1CC[C@H](CC(=O)NCc2ccccc2OC)O[C@@H]1CO	16*	4	-2	0
COc1ccc(CNC(=O)C[C@@H]2CC[C@@H](NC(=O)c3ccc4c(c3)OCO4)[C@@H](CO)O2)cc1	-7	-1	0	0
O=S(=O)(c1ccc(Cl)cc1Cl)n1ccc2cccnc21	8	-1	-3	43*
O=C(Nc1cccc(S(=O)(=O)N2CCOCC2)c1)C1CCCC1	1	-2	1	0
O=[N+]([O-])c1cc(Cl)c2cccnc2c1O	17*	3	.	.
CN(C)CC(=O)N1[C@@H]2c3ccc(C4=CCCC4)c(=O)n3C[C@H]1[C@H](CO)[C@H]2C(=O)NCC1CC1	-9	-4	0	0
O=C(NNC(=O)c1cccs1)c1ccc([N+](=O)[O-])cc1	0	-2	0	44*
COc1ccc(C(=O)OCC(=O)NC(C)(C)C)cc1[N+](=O)[O-]	-2	-4	-1	0
CCC(=O)N1CC2(CCN(Cc3ccc(Cl)cc3)CC2)c2c(n(C)c3cc(OC)ccc23)[C@H]1CO	-1	-1	-1	.
C[C@@H]1CCCCO[C@H](CN(C)S(=O)(=O)c2cccs2)[C@@H](C)CN([C@@H](C)CO)C(=O)c2cc(NC(=O)Nc3ccc(F)cc3)ccc2O1	3	3	0	0
COc1ccc(S(=O)(=O)N(C)C[C@@H]2OCCCC[C@@H](C)Oc3ccc(NC(=O)Nc4c(C)noc4C)cc3C(=O)N([C@H](C)CO)C[C@H]2C)cc1	3	1	3	0
C[C@H](NC(=O)C[C@@H]1CC[C@H](NC(=O)C2CCOCC2)[C@H](CO)O1)c1ccccc1	1	3	-1	0
COC(=O)C[C@H]1CC[C@H]2[C@@H](COC[C@H](O)CN2S(=O)(=O)c2ccccc2OC)O1	17*	0	1	0
COc1ccc(S(=O)(=O)Nc2ccc3c(c2)C(=O)N([C@@H](C)CO)C[C@H](C)[C@H](CN(C)CC2CC2)O3)cc1	27*!	-1	0	0
C[C@H](CO)N1C[C@H](C)[C@H](CN(C)C(=O)Nc2ccc(F)cc2)Oc2ncc(C#Cc3ccc(C(F)(F)F)cc3)cc2C1=O	16*	1	-1	-1
